The nature of experiment [1]: Nrf2 qHTS screen for inhibitors: Validation (AID 493153; active means well fitted inhibition curve with a large enough effect in the main read-out, with a control signal flat, not every such curve was filed as active). The settings on record: Potency: luciferase luminescence; viability change: measured here: cytotoxicity max response. Put shortly:
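Concentration-response on A549 ARE_Fluc reporter cells exposed 18-24 h at 37 C, 5% CO2. Cytotoxicity read first by CellTiter-Fluor fluorescence (Ex 405/Em 525), then Nrf2 inhibition by BugLite luminescence after 15 min.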
Background: In qHTS, concentration-response curves come from the screen itself.

Experiment [2] in a line: qHTS for Inhibitors of Cell Surface uPA Generation: Validation Assay (AID 493164).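 Further: RAW 264.7 macrophage cells exposed to compound for 18 h; 0% is about no effect.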 Put shortly:
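ATP-Lite luminescence read-out: ATP remains high when uPA activity-dependent LF translocation into the cytoplasm is blocked. RAW 264.7 cells, 18 h compound exposure at 37 C; 7-point titration, 2.45 nM to 38.3 uM final.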

The target in experiment [3] is Galactokinase (Homo sapiens) (UniProt P51570). Nature of the experiment: qHTS Validation Assay for Inhibitors of Human Galactokinase (GALK) (AID 493189). Further: 0% is about no effect. The gist of the method:
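GALK (5 nM) with 35 uM ATP and 100 uM galactose in HEPES pH8.0, MgCl2, NaCl, DTT, BSA; 1 h at room temperature. Residual ATP read by Kinase-Glo Plus luminescence after 10 min.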

Experiment [4] in a line: Validation screen for small molecules that induce DNA re-replication in SW480 colon adenocarcinoma cells (AID 504364). Further: 0% is about no effect. The gist of the method: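 Image-based DNA content read-out: Hoechst stain 40 min, total nuclear fluorescence intensity (ex 405 nm, em 500-530 nm) after 48 h compound exposure of 250 SW480 cells/well at 37 C, 5% CO2, versus DMSO vehicle.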
Experiment [5] has as its target Peptidyl-prolyl cis-trans isomerase NIMA-interacting 1 (Homo sapiens) (UniProt Q13526). Put plainly: qHTS Validation Assay to Find Inhibitors of Pin1 (AID 504536; active means well fitted inhibition curve with a large enough effect in the polarisation, with a control signal flat, not every such curve was filed as active; the % refers to the polarisation;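 further: 0% = full Pin1 enzyme wells and -100% = no-enzyme wells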). The gist of the method:
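Fluorescence polarization competition: compounds (titration) displace HiFluor-488-labeled Pin1-1b peptide from Pin1 (0.3 uM final) in pH 7.5 HEPES buffer with DTT, 10 min at room temperature; %Activity normalized to no-enzyme wells, curves fitted.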

Experiment [6] addresses Phosphoglycerate kinase, glycosomal (Trypanosoma brucei brucei) (UniProt P07378). Nature of the experiment: qHTS Validation Assay to Find Inhibitors of Phosphoglycerate Kinase (AID 504547).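 Further: control wells lack PGK and mark full inhibition.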 The gist of the method: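 Luminescence end-point (Kinase-Glo Plus, 10 min) after a 60 min room-temperature coupled reaction. GAPDH at 100nM final supplies 1,3-BPG to PGK. Buffer: 100mM TEA pH 7.6, 5mM MgCl2, 0.01% Tween-20. Wells lacking PGK served as controls.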

The target in experiment [7] is phosphoglycerate mutase (Leishmania major) (UniProt Q4Q090). Nature of the experiment: qHTS Validation Assay to Find Inhibitors of Phosphoglycerate Mutase (AID 504548). Further: series mostly up to about 58 µM; on the % scale 0 is the no-effect control and ±100 the full control effect. The gist of the method:
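Luminescent end-point read-out via Kinase-GloPlus after a 10-minute development. Reaction: 1.25nM Leishmania major PGAM with substrate and compound, 45 minutes at room temperature in TEA buffer (pH 7.6) with MgCl2 and Tween-20.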

In experiment [8] the target is Ubiquitin carboxyl-terminal hydrolase 1 (Homo sapiens) (UniProt O94782). Put plainly: Inhibitors of USP1/UAF1: Pilot qHTS (AID 504865).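 Further: rhodamine fluorescence freed from ubiquitin-rhodamine substrate followed over time; top concentration of the series differs between compounds; on the % scale 0 is the no-effect control and ±100 the full control effect; nearly all actives have a fitted effect of over 35% in size.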 Put shortly: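 USP1/UAF1 complex (1nM) preincubated with compound 15 min at room temperature, then Ub-Rho substrate (150nM final) added. Fluorescence read kinetically at 480/540 nm, 6 reads every 60 seconds. Buffer: 50mM HEPES pH 7.8, 0.5mM EDTA, 0.1 mg/ml BSA, 1mM TCEP, 0.01% Tween-20.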
Sequence of Ubiquitin carboxyl-terminal hydrolase 1 (Homo sapiens) (O94782 whole entry, looked up): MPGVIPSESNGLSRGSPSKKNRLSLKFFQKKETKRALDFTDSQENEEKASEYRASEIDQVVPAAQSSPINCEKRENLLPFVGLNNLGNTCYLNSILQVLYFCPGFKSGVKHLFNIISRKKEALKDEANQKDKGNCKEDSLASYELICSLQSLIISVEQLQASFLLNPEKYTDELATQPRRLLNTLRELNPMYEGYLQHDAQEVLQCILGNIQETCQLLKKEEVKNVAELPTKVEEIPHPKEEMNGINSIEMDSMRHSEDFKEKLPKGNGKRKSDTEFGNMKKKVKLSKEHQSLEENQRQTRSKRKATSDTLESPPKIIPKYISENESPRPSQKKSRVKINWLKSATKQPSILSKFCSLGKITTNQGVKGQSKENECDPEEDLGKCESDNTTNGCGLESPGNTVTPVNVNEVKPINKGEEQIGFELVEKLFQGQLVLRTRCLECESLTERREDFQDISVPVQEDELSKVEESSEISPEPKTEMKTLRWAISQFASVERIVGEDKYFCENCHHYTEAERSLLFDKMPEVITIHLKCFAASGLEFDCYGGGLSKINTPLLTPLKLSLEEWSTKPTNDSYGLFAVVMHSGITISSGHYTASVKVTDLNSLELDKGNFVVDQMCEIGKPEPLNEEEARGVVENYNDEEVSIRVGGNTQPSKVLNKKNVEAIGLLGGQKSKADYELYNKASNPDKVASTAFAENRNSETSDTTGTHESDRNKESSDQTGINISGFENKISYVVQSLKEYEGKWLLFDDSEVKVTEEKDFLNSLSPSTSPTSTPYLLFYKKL

Experiment [9] in a line: qHTS for Inhibitors of ATXN expression: Validation of Cytotoxic Assay (AID 588349). Further: on the % scale 0 is the no-effect control and ±100 the full control effect. The gist of the method: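 Cytotoxicity counter-screen: ATP-based luminescent viability (CellTiter Glo) after 72 hr exposure of HEK293 cells to a compound titration at 37 degrees C.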
A short description of experiment [10]: qHTS for Inhibitors of ATXN expression: Validation (AID 588378). Further: series mostly up to about 57 µM; on the % scale 0 is the no-effect control and ±100 the full control effect; nearly all actives have a fitted effect of over 75% in size. Put shortly:
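Luminescence from an ATXN2-FFLuc reporter in HEK293 cells served as read-out after 24 h compound treatment at 37 degrees C; CellTiter-Fluor fluorescence was recorded first to assess viability.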

In experiment [11] the target is Glucocorticoid receptor (Homo sapiens) (UniProt P04150). Put plainly: qHTS assay for small molecule agonists of glucocorticoid receptor signaling (AID 588532; active means well fitted curve in the direction sought with a large enough effect in the signal ratio, with a control signal flat; the % refers to the signal ratio;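 further: 100% = dexamethasone at 0.1 µM and 0% = DMSO only wells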). The settings on record: HeLa MMTV-bla, beta-lactamase ratio, agonist, 18 h; activation: stronger effect = higher value, percent of dexamethasone control, DMSO zero. The gist of the method: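 Quantitative HTS using CellSensor MMTV-bla HeLa cells in charcoal/dextran-treated serum; compounds tested up to 92 uM. After 18 h at 37 C, CCF4 dye reported reporter induction.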
Sequence of Glucocorticoid receptor (Homo sapiens) (P04150 whole entry, looked up): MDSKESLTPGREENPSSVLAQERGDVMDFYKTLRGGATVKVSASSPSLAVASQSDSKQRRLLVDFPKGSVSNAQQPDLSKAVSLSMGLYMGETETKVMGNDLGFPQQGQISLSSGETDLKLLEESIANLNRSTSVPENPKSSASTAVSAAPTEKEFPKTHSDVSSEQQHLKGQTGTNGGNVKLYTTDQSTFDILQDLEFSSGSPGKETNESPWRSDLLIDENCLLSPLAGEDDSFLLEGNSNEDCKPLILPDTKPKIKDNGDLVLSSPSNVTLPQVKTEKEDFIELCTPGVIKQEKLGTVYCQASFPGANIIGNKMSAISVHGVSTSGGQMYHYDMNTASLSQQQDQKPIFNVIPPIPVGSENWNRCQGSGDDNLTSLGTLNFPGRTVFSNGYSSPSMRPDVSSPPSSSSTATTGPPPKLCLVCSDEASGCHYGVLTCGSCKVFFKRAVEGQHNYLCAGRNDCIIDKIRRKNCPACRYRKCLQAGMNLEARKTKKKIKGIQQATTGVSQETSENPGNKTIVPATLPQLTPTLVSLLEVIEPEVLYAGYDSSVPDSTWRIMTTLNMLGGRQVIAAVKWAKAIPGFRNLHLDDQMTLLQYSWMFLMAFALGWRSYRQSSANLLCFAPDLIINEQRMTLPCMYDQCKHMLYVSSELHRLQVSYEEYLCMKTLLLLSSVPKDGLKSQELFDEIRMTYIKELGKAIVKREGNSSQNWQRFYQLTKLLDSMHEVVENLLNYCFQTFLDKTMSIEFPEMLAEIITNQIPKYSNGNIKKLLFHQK

Experiment [12] deals with Estrogen receptor (Homo sapiens) (UniProt P03372). Nature of the experiment: qHTS assay for small molecule agonists of estrogen receptor alpha signaling (AID 588514; calls by dose curve;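 further: 0% = vehicle only and 100% = reference agonist; nearly all actives have a fitted effect of over 70% in size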). The gist of the method: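 EC50 and efficacy came from Hill fits of beta-lactamase reporter signal (CCF4 dye, 2 h at room temperature) scaled between DMSO and 20 nM 17-beta-estradiol. Agonist mode: HEK293 ER-alpha-UAS-bla cells in charcoal/dextran-stripped serum medium, 18 h compound exposure at 37 C.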
Sequence of Estrogen receptor (Homo sapiens) (P03372 whole entry, looked up): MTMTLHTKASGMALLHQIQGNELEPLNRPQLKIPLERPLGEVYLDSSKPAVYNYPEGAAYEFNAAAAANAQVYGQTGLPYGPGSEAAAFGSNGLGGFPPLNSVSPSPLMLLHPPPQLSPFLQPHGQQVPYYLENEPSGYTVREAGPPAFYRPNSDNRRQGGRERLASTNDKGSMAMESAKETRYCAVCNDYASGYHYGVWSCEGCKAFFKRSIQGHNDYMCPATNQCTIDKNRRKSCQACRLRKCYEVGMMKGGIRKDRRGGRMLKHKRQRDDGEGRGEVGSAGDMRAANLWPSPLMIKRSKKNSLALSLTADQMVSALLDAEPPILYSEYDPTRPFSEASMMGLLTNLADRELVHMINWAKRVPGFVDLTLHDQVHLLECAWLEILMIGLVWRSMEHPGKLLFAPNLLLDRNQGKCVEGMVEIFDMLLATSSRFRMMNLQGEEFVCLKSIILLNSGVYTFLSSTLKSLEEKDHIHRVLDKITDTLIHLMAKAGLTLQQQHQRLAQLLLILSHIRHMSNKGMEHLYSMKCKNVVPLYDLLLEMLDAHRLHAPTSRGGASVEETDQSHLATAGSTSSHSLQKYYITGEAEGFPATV

Experiment [13] has as its target Bile acid receptor (Homo sapiens) (UniProt Q96RI1). Nature of the experiment: qHTS assay for small molecule antagonists of farnesoid X receptor signaling (AID 588526; calls by dose curve; further: on the % scale 0 is the no-effect control and ±100 the full control effect). The gist of the method: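 Beta-lactamase reporter antagonist mode: HEK293T FXR-UAS-bla cells, titrated compound, CDCA stimulation, 16 h 37 C, CCF4 dye 2 h RT. Data normalized to CDCA 50 uM and DMSO; Hill-fit IC50.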

In experiment [14] the target is Glucocorticoid receptor (Homo sapiens) (UniProt P04150). Put plainly: qHTS assay for small molecule antagonists of glucocorticoid receptor signaling (AID 588533; active means well fitted inhibition curve with a large enough effect in the signal ratio, with a control signal flat, not every such curve was filed as active; the % refers to the signal ratio;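 further: cells stimulated with 2 nM dexamethasone as agonist; on the % scale 0 is the no-effect control and ±100 the full control effect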). The gist of the method: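 Antagonist-mode qHTS: compound titrations added to GRE-bla HeLa cells, then dexamethasone 2 nM final; 18 h, 37 C. CCF4 FRET fluorescence normalized to dexamethasone and DMSO; IC50 from Hill fit.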

Experiment [15] can be described thus: qHTS assay for small molecule antagonists of peroxisome proliferator-activated receptor delta signaling (AID 588535; active means well fitted inhibition curve with a large enough effect in the signal ratio, with a control signal flat, not every such curve was filed as active; the % refers to the signal ratio;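 on max response: cells co-treated with a PPAR-delta agonist as stimulator during compound exposure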). The settings on record: HEK293T PPARd-UAS-bla, beta-lactamase FRET ratio, 18 h; 460 nm channel. The gist of the method:
(§1)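 Titrations were run on PPAR-delta-UAS-bla HEK293T cells in charcoal/dextran-stripped serum, incubated 18 h at 37 C. CCF4 fluorescence (460/530 nm) after 2 h RT; Hill equation yields IC50 and maximal response.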

The target of experiment [16] is Peroxisome proliferator-activated receptor delta (Homo sapiens) (UniProt Q03181). Described as above. The gist of the method: as §1
Sequence of Peroxisome proliferator-activated receptor delta (Homo sapiens) (Q03181 whole entry, looked up): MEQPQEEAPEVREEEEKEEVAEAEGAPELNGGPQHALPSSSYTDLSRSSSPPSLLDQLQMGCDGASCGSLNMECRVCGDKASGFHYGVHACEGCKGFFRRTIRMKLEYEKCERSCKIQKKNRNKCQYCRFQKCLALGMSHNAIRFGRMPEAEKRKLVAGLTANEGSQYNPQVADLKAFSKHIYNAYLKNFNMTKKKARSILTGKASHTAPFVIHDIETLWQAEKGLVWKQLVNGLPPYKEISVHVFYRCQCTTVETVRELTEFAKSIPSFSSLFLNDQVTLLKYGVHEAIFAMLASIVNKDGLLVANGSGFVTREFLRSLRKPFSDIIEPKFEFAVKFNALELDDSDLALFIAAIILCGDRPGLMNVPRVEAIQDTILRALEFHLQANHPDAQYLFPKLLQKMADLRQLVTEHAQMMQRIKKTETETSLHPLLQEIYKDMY

Each structure is given as a SMILES string. Several values for one entry are separate records, joined by “and”; a condition that tells them apart may be missing. Identical values can stand only once. Inconclusive results are not listed. Activity calls are given as the source filed them. Unless noted, the call rests on the fitted dose curve; in most records, active means well fitted curve in the direction sought with a large enough effect; inconclusive means small, poorly fitted or top-dose-only effect, or another doubt; inactive means no such curve, though single readings can be large; an effect the other way counts as inactive or inconclusive.

Sequence of Phosphoglycerate kinase, glycosomal (Trypanosoma brucei brucei) (P07378 whole entry, looked up): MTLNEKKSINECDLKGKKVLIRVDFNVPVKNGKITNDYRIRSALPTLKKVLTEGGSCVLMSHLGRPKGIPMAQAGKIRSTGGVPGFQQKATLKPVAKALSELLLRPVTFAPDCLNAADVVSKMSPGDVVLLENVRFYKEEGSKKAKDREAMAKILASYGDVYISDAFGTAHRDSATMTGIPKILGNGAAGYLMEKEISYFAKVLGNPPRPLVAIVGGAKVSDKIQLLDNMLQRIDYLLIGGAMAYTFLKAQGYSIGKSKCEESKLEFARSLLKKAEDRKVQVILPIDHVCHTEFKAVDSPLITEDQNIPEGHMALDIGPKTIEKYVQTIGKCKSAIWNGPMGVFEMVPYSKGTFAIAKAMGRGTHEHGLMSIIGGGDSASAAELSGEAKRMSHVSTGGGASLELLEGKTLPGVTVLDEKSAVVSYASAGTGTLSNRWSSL
Sequence of Galactokinase (Homo sapiens) (P51570 whole entry, looked up): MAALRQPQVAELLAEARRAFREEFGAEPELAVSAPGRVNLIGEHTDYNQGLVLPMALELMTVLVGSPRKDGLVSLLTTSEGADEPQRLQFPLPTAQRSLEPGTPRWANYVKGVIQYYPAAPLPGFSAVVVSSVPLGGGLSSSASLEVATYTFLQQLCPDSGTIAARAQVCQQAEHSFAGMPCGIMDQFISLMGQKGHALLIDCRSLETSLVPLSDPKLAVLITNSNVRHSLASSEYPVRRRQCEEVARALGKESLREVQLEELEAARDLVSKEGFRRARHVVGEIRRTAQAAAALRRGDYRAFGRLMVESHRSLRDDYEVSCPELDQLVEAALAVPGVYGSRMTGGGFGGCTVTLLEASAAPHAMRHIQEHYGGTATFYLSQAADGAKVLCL
Sequence of Peptidyl-prolyl cis-trans isomerase NIMA-interacting 1 (Homo sapiens) (Q13526 whole entry, looked up): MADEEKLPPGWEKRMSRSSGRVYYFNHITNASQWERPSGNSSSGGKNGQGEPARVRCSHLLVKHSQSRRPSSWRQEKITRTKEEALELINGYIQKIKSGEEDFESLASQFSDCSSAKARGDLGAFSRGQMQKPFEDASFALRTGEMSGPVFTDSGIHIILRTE
Sequence of phosphoglycerate mutase (Leishmania major) (Q4Q090 1-553): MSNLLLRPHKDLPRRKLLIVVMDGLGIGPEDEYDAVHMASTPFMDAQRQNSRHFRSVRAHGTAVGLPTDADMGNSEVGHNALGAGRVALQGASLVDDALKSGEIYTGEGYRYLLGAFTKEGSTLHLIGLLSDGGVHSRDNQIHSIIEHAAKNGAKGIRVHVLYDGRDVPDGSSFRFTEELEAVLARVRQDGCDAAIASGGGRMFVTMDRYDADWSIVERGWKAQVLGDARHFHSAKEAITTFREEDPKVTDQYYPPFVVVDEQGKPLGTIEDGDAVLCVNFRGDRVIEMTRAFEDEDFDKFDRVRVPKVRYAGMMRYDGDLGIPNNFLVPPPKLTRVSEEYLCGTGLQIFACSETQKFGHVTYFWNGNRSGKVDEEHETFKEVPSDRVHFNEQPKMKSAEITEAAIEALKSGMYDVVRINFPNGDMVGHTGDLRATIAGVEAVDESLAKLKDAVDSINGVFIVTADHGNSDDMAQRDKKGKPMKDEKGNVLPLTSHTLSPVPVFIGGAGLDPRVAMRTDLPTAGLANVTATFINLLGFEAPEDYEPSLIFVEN
Sequence of Bile acid receptor (Homo sapiens) (Q96RI1 whole entry, looked up): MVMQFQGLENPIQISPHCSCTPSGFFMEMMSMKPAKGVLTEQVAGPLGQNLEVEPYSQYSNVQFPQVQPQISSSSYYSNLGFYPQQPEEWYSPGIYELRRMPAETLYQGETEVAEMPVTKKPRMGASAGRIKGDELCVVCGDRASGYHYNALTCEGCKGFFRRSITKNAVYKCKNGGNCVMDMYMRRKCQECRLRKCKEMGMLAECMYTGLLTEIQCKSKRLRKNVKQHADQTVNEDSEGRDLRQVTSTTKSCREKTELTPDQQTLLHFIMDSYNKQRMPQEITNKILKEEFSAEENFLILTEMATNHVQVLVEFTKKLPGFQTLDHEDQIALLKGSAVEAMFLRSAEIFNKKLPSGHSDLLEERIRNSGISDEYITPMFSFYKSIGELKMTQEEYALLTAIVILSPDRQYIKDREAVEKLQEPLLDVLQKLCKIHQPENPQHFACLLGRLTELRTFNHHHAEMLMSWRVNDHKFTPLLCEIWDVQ

Consider `CN(C)C(=O)Oc1ccc[n+](C)c1`, for which the Potency entry in experiment [1], in [8], in experiment [9] and in experiment [10] was “inactive” each time. Further, the viability change in experiment [1] was -10.4%. The molecule was classed as inactive in experiment [2], in [3], in [4], in experiment [5], in [6] and in experiment [7].
Turning to `CCCCCCCC/C=C\CCCCCCCC(=O)NCc1ccc(O)c(OC)c1`, the Potency result in experiment [1] and in [10] was “inactive” throughout. Further, the viability change in experiment [1] was -10.2%. Also, the result in [2], in [5], in experiment [6] and in experiment [7] was inactive.
On to `CN1C[C@H](C(=O)N[C@]2(C)O[C@@]3(O)[C@@H]4CCCN4C(=O)[C@H](Cc4ccccc4)N3C2=O)C[C@@H]2c3cccc4[nH]cc(c34)C[C@H]21`, for which the Potency result in [1] and in experiment [10] was “inactive” each time. In addition, in [1], the viability change was -1.86%. Moreover, the outcome in experiment [2], in [5], in experiment [6] and in [7] was inactive.
Take `CC(=O)[C@@]1(O)CC[C@H]2[C@@H]3CCC4=CC(=O)CC[C@]4(C)[C@H]3CC[C@@]21C`: the molecule was called inactive in experiment [2], in experiment [5], in experiment [6] and in experiment [7]. The Potency result in experiment [9] and in experiment [10] was “inactive” each time. In [11], the activation is 1.8% (inactive).
Turning to `Cc1ccc(/C(=C\CN2CCCC2)c2ccccn2)cc1`, the Potency entry in [1], in experiment [9] and in experiment [10] was “inactive” in each case. The viability change in experiment [1] was found to be 2.7%. Besides, the result in experiment [2], in experiment [3], in [4], in experiment [5], in experiment [6] and in [7] was inactive.
In the case of `O=C(O)CP(=O)(O)O`, the Potency result in experiment [1], in experiment [8], in experiment [9] and in experiment [10] was “inactive” throughout. In experiment [1], the viability change is 10.3%. Also, the call in experiment [2], in experiment [3], in experiment [4], in [5], in experiment [6] and in experiment [7] was inactive.
For `CN(C)[C@@H]1C(=O)C(C(N)=O)=C(O)[C@@]2(O)C(=O)C3=C(O)c4c(O)ccc(Cl)c4[C@@H](O)[C@H]3C[C@@H]12`, the Potency result in experiment [1], in [8], in [9] and in experiment [10] was “inactive” in each case. In addition, in experiment [1], the viability change is 4.27%. In addition, the result in [2], in experiment [6] and in [7] was inactive.
Take `NC1=NCC2c3ccccc3Cc3ccccc3N12` (stereo not drawn): the Potency result in [1] and in experiment [10] was “inactive” in each case. In addition, in experiment [1], the viability change came out at 6.37%. Besides, the outcome in experiment [2], in experiment [5], in experiment [6] and in experiment [7] was inactive.
Turning to `CC(C)(C)c1ccc(C(=O)CCCN2CCC(OC(c3ccccc3)c3ccccc3)CC2)cc1`, the Potency entry in [1], in experiment [9] and in [10] was “inactive” each time. Also, the viability change in [1] was -5.59%. Moreover, the outcome in experiment [2], in experiment [5], in experiment [6] and in experiment [7] was inactive.
As for `NC(=Nc1ccccc1)Nc1ccccc1`, the Potency result in experiment [8], in experiment [12] and in [14] was “inactive” each time. In addition, the call in experiment [13] and in experiment [16] was inactive. For the same molecule, in [15], the max response is 0.0144% and 57.9%.
`Fc1ccc(C(c2ccc(F)cc2)N2CCN(C/C=C/c3ccccc3)CC2)cc1`: the Potency entry in experiment [1] is “inactive”. The viability change in experiment [1] is -8.46%. Further, the outcome in experiment [2], in [3], in experiment [5], in [6] and in experiment [7] was inactive.
In the case of `Cc1cccc(C)c1NC(=O)C(C)N` (stereo not drawn), the Potency result in [1], in experiment [8], in experiment [9] and in [10] was “inactive” in each case. Besides, in experiment [1], the viability change is 3.48%. The molecule was called inactive in experiment [2], in experiment [5], in experiment [6] and in experiment [7].

(Values after PubChem BioAssay (NCATS).)
